Screening results (PubChem)
IL1B secr inh: blocks inflammasome-driven IL-1 beta release; actives 4.7% (n = 360,000); activity change, % at 57.5 µM; AID 743279; THP-1 LPS/ATP IL-1B secretion, AlphaLISA, 16 h; hits give low values; in the data active means activity change below about -50%; inconclusive means mostly about -30% to -49%
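Secreted IL-1B measured by AlphaLISA bead assay after 16 h compound exposure of THP-1 cells; compounds (final up to 57.5 uM) added 1 h before LPS (250 ng/mL) and ATP (1.25 mM) stimulation; lower signal means less secretion.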
HT1080NT lethal: kills 2HG-producing HT-1080-NT fibrosarcoma cells; Potency, µM (doses to about 46.1 µM), hits mostly cytotoxic; AID 686970; actives 1.6% (n = 360,000); HT-1080-NT fibrosarcoma viability, CellTiter-Glo ATP luminescence, 48 h;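 further: NT is the 2HG producing partner of a matched IDH1 knockdown line; nearly all actives have a fitted effect of over 55% in size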
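Fibrosarcoma NT cells, 750 per well in 5% FBS RPMI, were exposed to compound for 48 hours. Viability: CellTiter-Glo luminescence.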
HT1080 IDH1KD tx: toxicity to HT-1080 IDH1 knockdown cells (counter line); HT-1080 IDH1 knockdown viability, ATP luminescence, 48 h; actives 2% (n = 360,000); AID 686971; Potency, µM (series often up to 46.1 µM), usual class: cytotoxic
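Knockdown cells (IDH1KD HT-1080) received compounds 2 h after plating at 750 cells/well and were kept 48 h at 37 °C in 5% FBS RPMI. A CellTiter-Glo luminescence read gave % activity for curve fitting.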
TDP1 cell CPT: DT40-hTDP1 cell growth loss with CPT; actives 12% (n = 420,000); chicken DT40 Tdp1-/-;hTDP1 cells + 20 nM CPT, ATP luminescence, 48 h; AID 686979; Potency, µM (titrated, usually from 46.2 µM), usual class: inhibitors; further: nearly all actives have a fitted effect of over 55% in size
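Cell growth measured by CellTiter-Glo luminescence after a minimum 48 h, 37 C compound exposure with 20 nM CPT in Tdp1-knockout DT40 cells stably expressing hTDP1, seeded 400/well; qHTS titration format.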
TDP1 cell noCPT: qHTS for Inhibitors of human tyrosyl-DNA phosphodiesterase 1 (TDP1): qHTS in cells in absence of CPT; DT40 Tdp1-/- hTDP1 cells, no CPT, ATP luminescence, 48 h; AID 686978, 2013; Potency, µM (titrated, usually from 46.2 µM), hits mostly inhibitors; actives 15% (n = 420,000); further: nearly all actives have a fitted effect of over 55% in size
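No-CPT arm: Tdp1-/-;hTDP1 DT40 cells (400/well) plus compounds, incubated ≥48 hr at 37 °C. Readout CellTiter-Glo luminescence.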
Of the large screens only hits and unclear results are named; the others gave an inactive call. A selection: hits, their analogues and other compounds. The true share with any hit is near 19%. Unless noted, the call rests on the fitted dose curve; in most records, active means well fitted curve in the direction sought with a large enough effect; inconclusive means small, poorly fitted or top-dose-only effect, or another doubt; inactive means no such curve, though single readings can be large; an effect the other way counts as inactive or inconclusive.

CCOC(=O)C1(Cc2cccc(Cl)c2)CCCN(C(=O)C(C)(C)C)C1 (stereo not given)	TDP1 cell CPT inconclusive, TDP1 cell noCPT inconclusive
Cc1ccc(C)n1-n1c(C)nc2sc(-c3ccccc3)cc2c1=O	TDP1 cell CPT 18.4µM, TDP1 cell noCPT 14.6µM
O=C1c2cccc3cccc(c23)C(=O)N1OS(=O)(=O)c1ccc(Br)cc1	TDP1 cell CPT inconclusive, TDP1 cell noCPT 10µM
CCCSc1ncc(Cl)c(C(=O)Nc2sc(C(C)=O)c(C)c2C(=O)OCC)n1	none (no result: IL1B secr inh, HT1080NT lethal, HT1080 IDH1KD tx)
CC1(C)CC(=O)C(C(c2cc([N+](=O)[O-])ccc2Cl)C2C(=O)CC(C)(C)CC2=O)C(=O)C1	TDP1 cell CPT inconclusive, TDP1 cell noCPT 5.8µM
CN(C)/C=N/c1nc2nccc(-c3cccc(Cl)c3)n2n1	IL1B secr inh -52, TDP1 cell CPT inconclusive
CC(Sc1ncnc2sc(-c3ccccc3)cc12)C(=O)N1CCNC1=O (stereo not given)	TDP1 cell CPT 18µM, TDP1 cell noCPT inconclusive
CCCCn1nnnc1C(c1cc2ccccc2o1)N1CCN(C(=O)OCC)CC1 (stereo not given)	IL1B secr inh inconclusive, TDP1 cell CPT inconclusive, TDP1 cell noCPT inconclusive
Cc1ccc2nc(SC(C)C(=O)NC3CCCC3)[nH]c2c1 (stereo not given)	TDP1 cell noCPT inconclusive
Cc1ccc(S(=O)(=O)N2[C@@H](c3cccc(Cl)c3)C(C(=O)O)=CC[C@H]2c2ccc3c(c2)OCO3)cc1	none
CCN1C[C@@H]2[C@@H]3C(=O)N(C)C(=O)[C@@H]3[C@](Cc3ccccc3)(C1=O)N2C(=O)c1ccc(Br)cc1	none
CN1CCN(c2ncnc3c2ncn3[C@H]2CN(Cc3ccc(C(=O)O)cc3)C[C@@H](CO)O2)CC1	none
CC(C)NC(=NCc1ccc(Cl)cc1Cl)Nc1ccccc1	HT1080NT lethal inconclusive, TDP1 cell CPT 13µM, TDP1 cell noCPT 5.2µM (no result: IL1B secr inh)
CCCNC(=O)C1(C)CCN(C(=O)c2ccc3snnc3c2)C1 (stereo not given)	none
CCOc1nc2cnccc2n(CC(=O)Nc2cccc(C)c2C)c1=O	none
Cc1ccc(S(=O)(=O)N2CCN(c3nc(-n4cccn4)nc4ccccc34)CC2)cc1	TDP1 cell CPT inconclusive, TDP1 cell noCPT inconclusive (no result: IL1B secr inh)
COc1ccccc1C(=O)NNC(=O)c1ccc(NC(=O)CC(C)C)cc1	none
O=C(Nc1nc2n(n1)C(c1ccc(Cl)cc1)CC(c1ccc(Cl)cc1)N2)c1ccco1 (stereo not given)	IL1B secr inh inconclusive, HT1080NT lethal 23µM, HT1080 IDH1KD tx 23µM, TDP1 cell CPT inconclusive, TDP1 cell noCPT inconclusive
COC(=O)c1ccc(-c2ccc(OC)c([C@H]3[C@H]4C=CC[C@@H](C)[C@@H]4C(=O)N3Cc3ccccc3)c2)cc1	TDP1 cell CPT 5.8µM, TDP1 cell noCPT 6.51µM
CC(OC(=O)/C=C/c1ccc2ccccc2n1)C(=O)NCc1ccccc1 (stereo not given)	IL1B secr inh -75, TDP1 cell CPT inconclusive, TDP1 cell noCPT inconclusive
CC(C)(C)c1ccc(/C=C/C(=O)Nc2cccnc2)cc1	IL1B secr inh -51.6, HT1080NT lethal inconclusive, HT1080 IDH1KD tx inconclusive, TDP1 cell CPT inconclusive, TDP1 cell noCPT inconclusive
Cc1ccc(S(=O)(=O)N2CCN(c3nc(-c4cncnc4)nc4ccccc34)CC2)cc1	TDP1 cell CPT 8.9µM, TDP1 cell noCPT 10µM (no result: IL1B secr inh)
COc1cc(C)c(C2NC(=O)c3ccccc3N2)cc1C (stereo not given)	HT1080NT lethal 5.8µM, HT1080 IDH1KD tx inconclusive, TDP1 cell CPT 2.6µM, TDP1 cell noCPT 2.1µM
CCCCC1=CC2=CC(=O)C(C)(OC(=O)CC)C(=O)C2=CN1CCc1c[nH]c2ccccc12 (stereo not given)	TDP1 cell CPT inconclusive, TDP1 cell noCPT 16µM
OC(Cc1ccncc1)(c1ccccc1)c1ccccc1	TDP1 cell CPT inconclusive, TDP1 cell noCPT inconclusive
N=c1oc2ccc(Br)cc2cc1C(=O)NCc1ccccc1	TDP1 cell CPT inconclusive, TDP1 cell noCPT inconclusive
CC(=O)Oc1ccccc1C(=O)OCCN=C1NS(=O)(=O)c2ccccc21	TDP1 cell noCPT inconclusive
CC(C)CNC(=S)N1CCN(c2nc(-c3ccc(Cl)cc3)cs2)CC1	IL1B secr inh -68.7, HT1080NT lethal inconclusive, HT1080 IDH1KD tx inconclusive, TDP1 cell CPT inconclusive, TDP1 cell noCPT 16.4µM
CC(C)CC1C(=O)N(Cc2cn(CCC3OCCCO3)nn2)CCS(=O)(=O)N1Cc1ccc(-c2ccc(Cl)cc2)cc1 (stereo not given)	TDP1 cell CPT inconclusive, TDP1 cell noCPT inconclusive
COc1ccc(N2CCN(C(=O)c3ccc(CS(=O)c4cccc(Cl)c4)o3)CC2)cc1 (stereo not given)	TDP1 cell CPT 16µM, TDP1 cell noCPT 15µM
Cc1ccc2c(c1)N(CC(=O)NCCCN1C(C)CCCC1C)C(=O)c1cccnc1O2 (stereo not given)	none
COC(=O)C1=C(O)C(C(=O)OC)C(c2ccc(C)cc2)C(C#N)(C#N)C1c1ccc(C)cc1 (stereo not given)	TDP1 cell CPT 5.17µM, TDP1 cell noCPT 4.11µM
CC(=O)OC1C(N2CCCCC2)c2c(ccc(/C=C/C(=O)N3CCCCC3)c2O)OC1(C)C (stereo not given)	TDP1 cell noCPT inconclusive
CC(C)N1CCC(C)(C(=O)Nc2ccc(Cl)c(Cl)c2)C1 (stereo not given)	TDP1 cell CPT inconclusive, TDP1 cell noCPT inconclusive
COc1cc(/C=C/C(=O)Nc2ccc(C(C)=O)cc2)cc(OC)c1OC	TDP1 cell CPT inconclusive, TDP1 cell noCPT 21µM
CCn1c(SCC(=O)c2[nH]c(C)c(C(C)=O)c2C)nnc1-c1ccccc1	HT1080 IDH1KD tx 16µM, TDP1 cell CPT 23µM, TDP1 cell noCPT 26µM
Cc1ccc2oc(C(=O)N(Cc3ccc(N(C)C)cc3)CC3CCCO3)c(C)c2c1 (stereo not given)	TDP1 cell CPT inconclusive, TDP1 cell noCPT 18.4µM
Cc1cccc(C)c1C(O)c1ncc(-c2ccccc2Cl)[nH]1 (stereo not given)	none
O=C(c1ccc(COc2c(F)c(F)c(F)c(F)c2F)o1)N1CCOCC1	TDP1 cell noCPT inconclusive
O=c1oc(-c2ccccc2)cc(Cl)c1Cl	IL1B secr inh -100, HT1080NT lethal 16µM, HT1080 IDH1KD tx 9.2µM, TDP1 cell CPT 1.6µM, TDP1 cell noCPT 1.8µM
Cc1ccc(N2C(=O)C(Cl)=C(Nc3c(C)n(C)n(-c4ccccc4)c3=O)C2=O)cc1	HT1080 IDH1KD tx inconclusive, TDP1 cell CPT inconclusive, TDP1 cell noCPT 13µM
COC(=O)c1nc(N2CCN(S(=O)(=O)c3ccc(C)cc3)CC2)c2ccccc2n1	TDP1 cell CPT inconclusive, TDP1 cell noCPT 18µM (no result: IL1B secr inh)
CSCCC(NC(=O)COc1ccccc1)C(=O)O (stereo not given)	none
CC(=O)c1ccc(N2CCN(S(=O)(=O)c3ccccc3)CC2)c(F)c1	none
